Reference: PubChem BioAssay AID2685 (National Center for Advancing Translational Sciences (NCATS), 2010)
The whole screen tested about 320,000 compounds, of which about 2,100 (0.66%) were called active. About 53% were inconclusive and are not listed. Calls follow the shape of the dose curve; as a rule, active = well fitted inhibition curve with a large enough effect in the signal ratio, with a control signal flat (not every such curve was filed as active); inconclusive = small, poorly fitted or top-dose-only effect, or effect the other way, or a change in a side signal; inactive = flat fitted curve, though single readings scatter; the % refers to the signal ratio. Only a selection was taken, and actives are over-represented in it overall.

Test: qHTS Assay for Lipid Storage Modulators in Drosophila S3 Cells;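 as to cell number change: cells counted by Cell Tracker Red CMTPX staining in the red channel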; as to lipid storage change, negative = inhibition: % is scaled to controls: 0 for no effect and ±100 for the full control effect
Conditions: BODIPY lipid droplet fluorescence, 18-24 h, cells fed with added oleic acid; cell number change: measured here: cell count max response; series mostly up to 46.1 µM; lipid storage change, negative = inhibition: at the top concentration
In short: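 Drosophila S3 cells loaded with oleic acid (400 uM, as added) and compounds at several concentrations; lipid droplets imaged by 488-nm laser-scanning cytometry, 500–530 nm intensity and object ratio to cell channel. Percent activity normalized to 20 uM Triacsin C.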
Potency is read from the fitted curve at half-maximal effect.

| Compound | outcome | cell number change [%] | lipid storage change, negative = inhibition | Potency |
| --- | --- | --- | --- | --- |
| CN1CCN(C2CCN(Cc3ccc(O)c4ncccc34)CC2)CC1 |  | 8.98 | 9.86% (inactive) |  |
| CC(CCc1ccccc1)NC(=O)CN1CCN(c2ccc(O)cc2)CC1 (stereo not given) |  | 0.962 | -11.9% (inactive) |  |
| COc1cc(NS(=O)(=O)c2ccc(NC(=S)NC(=O)c3ccco3)cc2)nc(OC)n1 |  | -18.5 | -13.8% (inactive) |  |
| CC(=O)N1CCC(N2CCN(c3ccccc3F)CC2)CC1 |  | -0.227 | -6.18% (inactive) |  |
| CN1C(C(=O)NCc2ccccc2)CC2Cn3c(nc4cc(Cl)c(Cl)cc43)C21 (stereo not given) |  | 23.6 | 14.4% (inactive) |  |
| Cc1ccc(S(=O)(=O)NC(C(=O)N2CCOCCOCCOCCOCC2)C(C)C)cc1 (stereo not given) | inactive | -9.21 |  |  |
| CCN(CC)c1nc(-c2ccc(C(=O)NN)cc2)nc(-c2ccc(C(=O)NN)cc2)n1 |  | 26.3 | 16.7% (inactive) |  |
| Cc1ccc(C(=O)N2CCN(c3ccccc3)CC2)cc1S(=O)(=O)N1CCOCC1 |  | 22 | 0.336% (inactive) |  |
| O=C(CSc1ccc(-c2ccccn2)nn1)NCc1ccccc1 |  | 3.17 | 0.589% (inactive) |  |
| CSc1ccccc1OCc1cc(C(=O)N(C)CC2COCCO2)no1 (stereo not given) |  | 5.77 | -7.6% (inactive) |  |
| CC(C)(C)C(=O)COC(=O)c1cc(S(=O)(=O)N2CCCCC2)ccc1N1CCOCC1 |  | -8.75 | -21.4% [at 0.0737 µM] (inactive) |  |
| O=C(Nc1cccc(-c2ccc(F)cc2)c1)C1CCCN(Cc2cccnc2)C1 (stereo not given) |  | -21.8 | -8.86% (inactive) |  |
| Cc1nc2ccccc2n1CCOc1ccc(F)cc1 |  | -21.4 | 9.98% (inactive) |  |
| CCCNc1nc(C)cc(-c2cc(C(=O)NCc3ccccc3)on2)n1 |  | 1.8 | 8.29% (inactive) |  |
| CCOC(=O)c1sc(N2N=C(C)/C(=C\c3ccc(OCC(=O)OC)cc3)C2=O)nc1C |  | 0.316 | -3.19% (inactive) |  |
| CCOC(=O)C(=CNc1ccc(S(N)(=O)=O)cc1)C(=O)OCC |  | -11.4 | -10.1% (inactive) |  |
| O=C(CSc1ccc2nnc(-c3cccnc3)n2n1)Nc1ccccc1 |  | 8.38 |  | 0.411 µM (active) |
| O=C(COC(=O)Cc1ccc(Br)cc1)NC1CCCCCC1 |  | -16.9 | -20.9% (inactive) |  |
| COc1ccc(/C=C/c2nc(-c3ccccc3)cc(=O)[nH]2)cc1 |  | -10.9 | -10.7% (inactive) |  |
| CCN(CC)c1ccc(/C=C2/C(=O)ON=C2C)cc1 |  | -20.6 |  | 9.2 µM (active) |
| O=C(Oc1ccc(Cl)c2cccnc12)N1CCCCCC1 |  | 0.575 | 2.39% (inactive) |  |
| CC(C)CCNC(=O)CN(Cc1ccccc1)C(=O)CCC(=O)Nc1nccs1 | inactive | 2.61 |  |  |
| CCC(C)c1ccccc1OCC(=O)NN1C(=O)c2ccccc2C1=O (stereo not given) |  | -0.73 | 25.3% (inactive) |  |

| Compound | outcome | cell number change [%] | lipid storage change, negative = inhibition | Potency |
| --- | --- | --- | --- | --- |
| Cc1cc(C)cc(N(CCC(=O)Nc2nnc(C)s2)S(=O)(=O)c2ccc(Cl)cc2)c1 |  | -5.03 | 13.3% (inactive) |  |
| O=C(NC1(N2CCOCC2)CC1)c1ccc(Cl)cc1 |  | 10.5 | 6.65% (inactive) |  |
| Cc1cc(NC(=O)c2ccc([N+](=O)[O-])cc2)no1 |  | -11.8 |  | 0.58 µM (active) |
| COc1ccccc1/C=C/C1(C(=O)NC2CCCC2)CC(=O)N1c1ccc(F)cc1 (stereo not given) |  | -14.3 | -14.5% (inactive) |  |
| O=C(Cn1cccc1C(=O)c1ccccc1)NCCCN1CCOCC1 | inactive | -0.598 |  |  |
| O=C(CNc1cccc2ccccc12)N/N=C/c1ccc([N+](=O)[O-])o1 |  | -25.8 |  | 16.4 µM (active) |
| Cc1cc(C)cc(C(=O)OCC(=O)N2CCCCCC2)c1 |  | -14.4 | 0.176% (inactive) |  |
| COc1cc(/C=C/C(=O)N2CCN(c3ccccn3)CC2)cc(OC)c1OC |  | -26.3 |  | 16.4 µM (active) |
| CCN(CC(=O)NCc1ccc(F)cc1)C(=O)c1ccc(COc2ccccc2)cc1 |  | 2.25 | 7.05% (inactive) |  |
| COC(=O)c1ccc(COc2ccccc2OC)o1 |  | -9.22 | 20.1% (inactive) |  |
| CS(=O)(=O)c1ccc(C(=O)NCc2ccccc2F)cc1 |  | 16.1 | 4.1% (inactive) |  |
| Cc1cccc(/C=N/NC(=O)c2cc(Br)ccc2O)n1 |  | 0.985 | 6.34% (inactive) |  |
| CC1CN(Cc2ccccc2)C(C)CC1O (stereo not given) |  | 13.3 | 4.32% (inactive) |  |
| O=C(Sc1cccc2cccnc12)c1ccccc1Br |  | 4.44 |  | 7.31 µM (active) |
| CCN(CC)S(=O)(=O)c1cc(C(=O)n2cccn2)c(Cl)cc1Cl |  | -0.259 |  | 4.61 µM (active) |
| Cc1cc(-n2nc(C)cc2C)n2nc(C)c(-c3ccc(Cl)cc3)c2n1 | inactive | 1.87 |  |  |
| COc1ccc(N2CCN(C(=O)CN3C(=O)NC(C)(C4CC4)C3=O)CC2)cc1 (stereo not given) |  | -22.3 | 8.91% (inactive) |  |
| NC(=O)CN1CCN(C2CC(=O)N(CCc3ccccc3)C2=O)CC1 (stereo not given) |  | 2.77 | -0.508% (inactive) |  |
| CCc1ccccc1N(CC(=O)NCc1ccco1)C(=O)CCC(=O)Nc1nccs1 | inactive | 6.09 |  |  |
| O=C(Cc1ccc(F)cc1)NCCc1ccc(F)cc1 |  | -3.73 | 0.497% (inactive) |  |
| CCCNC(=O)CC(NS(=O)(=O)c1ccc(Cl)cc1)c1ccco1 (stereo not given) |  | 17.5 | 19.4% (inactive) |  |
| Cc1ccc(NC(=O)CCC(=O)OCCCC(F)(F)C(F)(F)F)cc1 |  | -12.9 | -0.336% (inactive) |  |
| Cc1cccc(C(=O)N2CCN(c3ncnc4c3cnn4-c3ccccc3)CC2)c1 |  | -21.5 | -9.57% (inactive) |  |

| Compound | outcome | cell number change [%] | lipid storage change, negative = inhibition | Potency |
| --- | --- | --- | --- | --- |
| CCCOc1ccc(/C=C/c2[nH]c(=O)[nH]c(=O)c2[N+](=O)[O-])cc1OCC |  | -5.22 | -8.91% (inactive) |  |
| CC(C)C(c1nnnn1Cc1ccco1)N1CCC(C(N)=O)CC1 (stereo not given) | inactive | -12.1 |  |  |
| CCCc1cc(=O)n2[nH]c(C)c(-c3ccc(OC)cc3)c2n1 |  | 16.5 |  | 18.4 µM (active) |
| NS(=O)(=O)c1ccc(CCNC(=O)c2ccc3c(c2)OCO3)cc1 |  | 21.4 |  | 23.1 µM (active) |
| CN(C)S(=O)(=O)c1cccc(-c2nnc(SCC(=O)NCCCCCC(=O)O)n2-c2ccc(F)cc2)c1 |  | 5.6 | 8.47% (inactive) |  |
| COc1cccc(NC(=O)CCNS(=O)(=O)c2ccc3c(c2)CC(C)N3C(=O)C2CC2)c1 (stereo not given) | inactive | 4.78 |  |  |
| CC(C)(O)CC[C@@H](O)[C@](C)(O)[C@H]1CC[C@@]2(O)C3=CC(=O)[C@@H]4C[C@@H](O)[C@@H](O)C[C@]4(C)C3CC[C@]12C (stereo not given in full) |  | -13.6 | -9.22% (inactive) |  |
| Cc1cc(NS(=O)(=O)c2ccc(NC(=O)CN3C(=O)c4ccccc4C3=O)cc2)nc(C)n1 | inactive |  |  |  |
| CN(C)C(=O)C(OC(=O)c1ccc2ccccc2n1)c1ccccc1 (stereo not given) | inactive | 16.5 |  |  |
| CCOC(=O)c1[nH]ncc1CN1CCCC(C(=O)c2ccc(SC)cc2)C1 (stereo not given) | inactive | 0.969 |  |  |
| COc1ccc(Cc2c(C)nc(N)nc2Cl)cc1 |  | 9.54 | 16.4% (inactive) |  |
| CCOc1cccc2cc(C(=O)N3CC(C)OC(C)C3)c(=O)oc12 (stereo not given) |  | -8.03 | 0.754% (inactive) |  |
| COc1ccc(S(=O)(=O)N2CCC(C(=O)N[C@H](C(=O)N3CCCC3)C(C)C)CC2)cc1 | inactive |  |  |  |
| O=C(CCSc1ccccc1)Nc1ccccc1Br |  | 3.05 | -12.8% (inactive) |  |
| Cc1nc2cc(NC(=O)Nc3cccc4ccccc34)ccc2n1C |  | 19.9 | -7.94% (inactive) |  |
| CC(C(=O)NC1=NCCS1)N1C(=O)C2CC=CCC2C1=O (stereo not given) |  | -25.7 |  | 29.1 µM (active) |
| O=C(NCc1ccccc1)C1C2C=CC3(CN(Cc4cccnc4)C(=O)C13)O2 (stereo not given) |  | -20 | -17.4% (inactive) |  |
| Cc1ccc(S(=O)(=O)CCC(=O)Nc2nc(-c3cccnc3)cs2)cc1 |  | -24.9 |  | 13 µM (active) |
| O=C1c2ccccc2C(=O)C1c1ccc(Cl)cc1 |  | -2.4 | -1.63% (inactive) |  |
| O=C(Nc1ccc2oc(-c3cccnc3)nc2c1)c1ccco1 |  | -3.59 | -15.4% (inactive) |  |
| CCOC(=O)c1sc(=S)n(-c2ccccc2)c1N |  | -17.5 | -10% (inactive) |  |
| O=C(c1nc2ccc(Cl)cn2c1CN1CCCC(CO)C1)N1CCc2ccccc2C1 (stereo not given) | inactive | 10.9 |  |  |
| Cc1ccc(SCC(=O)OCc2csc(CC(=O)Nc3ccccc3C)n2)cc1C |  | -3.61 | 12.3% (inactive) |  |

| Compound | outcome | cell number change [%] | lipid storage change, negative = inhibition | Potency |
| --- | --- | --- | --- | --- |
| COC(=O)C(C(=O)OC)C(C[N+](=O)[O-])c1ccc(OC)cc1 (stereo not given) |  | -3.46 | -0.0854% (inactive) |  |
| COc1ccc(-n2c(=O)cc(N3CCN(Cc4ccccc4)CC3)[nH]c2=O)cc1 |  | -3.15 | -0.394% (inactive) |  |
| CC(=O)c1ccc(NC(=S)NC(=O)/C=C/c2ccco2)cc1 |  | -2.35 | 9.91% (inactive) |  |
| COC(=O)c1ccccc1Oc1ccc(NC(=O)CCCl)cc1 |  | -3.28 | 7.03% (inactive) |  |
| NC(=O)C(Cc1ccccc1)N1C(=O)c2ccccc2C1=O (stereo not given) |  | -7.43 | -19.5% (inactive) |  |
| CC(=O)Nc1ccc(C(=O)NC(CC(=O)O)c2ccc(Cl)cc2)cc1 (stereo not given) |  | -19.4 |  | 20.6 µM (active) |
| CCOC(=O)CSc1ncnc2c1cnn2-c1ccc(Cl)cc1 |  | 4.64 |  | 0.184 µM (active) |
| CC(=O)Nc1ccc(OCCCNC(=O)c2c(-c3ccccc3)noc2C)cc1 |  | -3.99 | -5.94% (inactive) |  |
| CCCCN(C(=O)c1cccc(S(=O)(=O)N2CC(C)OC(C)C2)c1)c1c(N)n(CC(C)C)c(=O)[nH]c1=O (stereo not given) |  |  | 17% (inactive) |  |
| CC1CCCC(C)N1C(=O)Cn1cc(/C=C2/C(=O)Nc3ccccc32)c2ccccc21 (stereo not given) |  | -83.5 |  | 23.1 µM (active) |
| COc1ccc(C(=O)NCc2nnc(SCC(=O)Nc3cccc(C(F)(F)F)c3)o2)cc1OC |  | 0.944 | -16.5% (inactive) |  |
| O=C(NCC(=O)N1CCN(c2ccccc2)CC1)c1ccco1 |  | 1.29 | 11.3% (inactive) |  |
| CCNC(=S)N1CCN(c2ccccn2)CC1 |  | 12.6 | 9.69% (inactive) |  |
| CC1CCN(CC(=O)Nc2nc(-c3ccccc3)cs2)CC1 |  | 10.6 | -4.89% (inactive) |  |
| Cc1cc(C)cc(-n2c(N)c(C(=O)Nc3c(C)n(C)n(-c4ccccc4)c3=O)c3nc4ccccc4nc32)c1 |  | 0.326 | -7.93% (inactive) |  |
| N#CC1(NC(=O)COc2cc(F)ccc2[N+](=O)[O-])CCCCC1 |  | -12.3 |  | 11.6 µM (active) |
| CC(C)(C)OC(=O)NCCCC(CCCNC(=O)OC(C)(C)C)C(=O)O |  | -6.12 |  | 16.4 µM (active) |
| CC(C)c1onc(C(=O)N2CCCCC2)c1[N+](=O)[O-] |  | -22.7 |  | 0.82 µM (active) |
| COc1ccc(/C=C/C(=O)O)cc1S(=O)(=O)NC1CCS(=O)(=O)C1 (stereo not given) | inactive | 23.6 |  |  |
| CCC(=O)Oc1ccc2oc(=O)cc(C)c2c1 |  | -1.41 | 12.6% (inactive) |  |
| CC(C)CNC(=O)NC(=O)CSc1nc2ccccc2n1CC(C)C | inactive |  |  |  |
| O=C(CN1CCN(c2ccccn2)CC1)Nc1ccccc1 | inactive | 6.43 |  |  |
| Cn1nc(C(=O)NNC(=O)C(CCC(N)=O)NS(=O)(=O)c2ccc(Cl)cc2)c2ccccc2c1=O (stereo not given) |  | 15.9 | 6.87% (inactive) |  |
